About 2,200 (100%) of roughly 2,200 compounds were called active. The set was probably picked from earlier hits. The list shows a part of the results. Where a call stands in place of a potency, no number is given. Potency and affinity values are given separately. Inconclusive results are not listed. No rule for the calls is given here.

The nature of the experiment: PubChem AID 449748. To be noted: cancer stem cell-like cells viability, luminescence; series mostly up to 19.5 µM.
Turning to `CSc1ccccc1C(=O)Nc1cc(C)ccc1C`, the call was inactive.
